From PubChem BioAssay
A selection follows.
aSyn 5UTR act: Activators via SNCA 5'UTR binding, MLPCN. 300,000 compounds, 7.1% hits. activity score, % (tested at 7.5 µM), hits read low. alpha-synuclein 5'UTR reporter, activators screen; in the data active = activity score below about -60%
A number is an active result; . = inactive.

SMILES	aSyn 5UTR act
CC1Oc2cc3oc4c(O)c5c(cc4c(=O)c3c(O)c2C1(C)C)C=CC(C)(C)O5 (configuration not stated)	-265
O=c1cc(-c2ccccc2)[nH]c2cc(Cl)ccc12	.
CC1=NN(c2ccccc2)C(=O)/C1=C/c1c(O)n(-c2ccc(F)cc2)[nH]c1=O	-134
COc1cc(CNc2ccc3[nH]c(=O)[nH]c3c2)ccc1OCc1ccc(Cl)cc1	-171
COc1ccc(C2=NOC(C(=O)NCc3ccco3)C2)cc1 (configuration not stated)	-77.1
CC(C)C1CC(=O)NC(SCC(=O)Nc2ccc(Br)cc2)=C1C#N (configuration not stated)	-74
CCn1cnc2cc(NC(=O)c3ccc(C)cc3)ccc21	-106
O=C(NNC(=S)Nc1ccccc1)c1ccc2ncccc2c1	-97.2
CCCCOC(=O)c1ccc(-c2ccc(/C=N/NC(=S)NCC)o2)cc1	-89
Clc1ccc2nnnc(-c3ccccc3)c2c1	-375
O=C(/C=C/c1ccc(OC2CSC2)cc1)c1ccccc1	-153
CCOC(=O)Cc1c(C)nc2cc(-c3ccc(Cl)cc3)[nH]n2c1=O	-67
COC(=O)c1ccc(NC(=O)C(=O)c2c[nH]c3ccccc23)cc1	-93
O=C(N/N=C/c1ccco1)c1cc(-c2ccc3ccccc3c2)n[nH]1	-75
Cc1cc(CNC(=O)c2ccc3nc(Cc4ccccc4F)oc3c2)nn1C	-135
Cc1nc2ccc(C(=O)c3ccccc3)cc2[nH]1	-95
CC(=O)Nc1ccc(-c2csc(Nc3cccc(C)n3)n2)cc1	-182
CCN(C(=O)c1ccccc1F)c1nc(-c2ccc(OC)cc2)cs1	-199
Cc1ccccc1/C=C/c1nc2ccccc2c(=O)[nH]1	-324
Cc1ccn(-c2cc(O)c(-n3ccc(C)n3)cc2O)n1	-85
COc1ccc2nc(NC(=S)N(C)C)sc2c1	-81
Cc1ccc(-c2noc(C3CCCN(C(=O)c4ccccc4)C3)n2)o1 (configuration not stated)	-154
O=c1c2ccccc2oc2cc(C#CC3(O)CCCCC3)ccc12	.
C=CCNC(=O)N1CCCC(C(=O)c2cccc(OC(C)C)c2)C1 (configuration not stated)	-89
O=[n+]1c2c(n([O-])c3cc(F)c(N4CCCC4)cc31)CCCC2	-77
SMILES	aSyn 5UTR act
N#C/C(=C(/O)c1ccc(Cl)cc1)c1nc2ccccc2[nH]1	-67.3
C(=N\Nc1ccccn1)/c1ccc(N2CCOCC2)cc1	-182.4
CCOC(=O)c1c(C)[nH]c(C(=O)NCc2ccccn2)c1C	-159
Cc1cc(C)c2c3c(sc2n1)C1(CCSCC1)C(C#N)=C(N)O3	-90
COCCNC(=O)/C(C#N)=C/c1ccc(OCc2ccc(F)cc2)cc1	-73
Cc1cccnc1NC(=S)NC(=O)c1cccs1	-398
O=C(NNC(=S)Nc1ccccc1)c1cccs1	-231.5
O=C(N/N=C/c1ccsc1)c1c[nH]c2ccccc12	-126
Clc1ccc(OCCn2cnc3ccccc32)c(Cl)c1	-125.5
CN(C)/C=C/c1oc2ccc(O)cc2c1[N+](=O)[O-]	-86
CC(=O)Nc1ccc(NC(=O)c2cc(-c3ccc(C)c(C)c3O)n[nH]2)cc1	-169.7
COc1cccc(CSc2nc3ccccc3cc2C=O)c1	.
CCCCC12CN3CCN(CC(C3)/C1=N\NC(=O)c1ccccc1N)C2	-70.6
CC(C)Sc1nc2ccc(Br)cc2[nH]1	-120.0
CCOc1cccc(-c2nnc3n2N=C(c2cc(OC)ccc2OC)CS3)c1	.
O=C(NCCc1ccccc1)C(=O)Nc1ccc2c(c1)OCCO2	-137
CC(=O)c1coc2c1cc(O)c1ccccc12	-82.6
CCOc1ccc(N2Cc3ccccc3C2)cc1	-120
COc1ccc(/C=N/NC(=O)c2ccn[nH]2)cc1CSc1ccccn1	-67
CCOc1ccc(/C=C\C(C)=N\O)cc1	-150
COc1ccc(C(=O)O/N=C(\N)c2cccc(C)c2)cc1OC	-165
COc1ccc(NC(=O)N2CCn3c2nc2ccccc23)cc1	-63.9
CCCCN(C)C(=S)Nc1ccc2nc(N3CCN(CC)CC3)cc(C)c2c1	-70
CCOC(=O)Nc1sc2c(c1C#N)CCCC2	-123.2
COCCCNC(=S)N/N=C/c1ccc(N(C)C)cc1	-112.5
SMILES	aSyn 5UTR act
COc1ccc(/C=C/c2ccc3ccccc3[n+]2C)cc1OC	-124
Cc1ccc2nc(N3C(=O)C(O)=C(C(=O)c4ccco4)C3c3cccs3)sc2c1 (configuration not stated)	-187
O=C(Nc1cc2ccccc2oc1=O)c1ccccc1	.
COc1ccc(/C=C/C(=O)NC2CCCCCC2)cc1S(=O)(=O)N1CCOCC1	-75
CC1CCN(c2ccc(C(=O)NCc3cccs3)cn2)CC1	-106
COc1ccc(Cn2c(C3CC3)nc3ccc(NC(=O)c4ccco4)cc3c2=O)cc1	-151.5
CCCS(=O)(=O)N1CCCC(C(=O)Nc2ccc3c(c2)CCC3)C1 (configuration not stated)	-70.8
C/C(CC(=O)Nc1ccc(Cl)c(C(F)(F)F)c1)=N\NC(=O)c1ccccc1O	-82.1
CCOC(=O)/C=C/COc1ccccc1[N+](=O)[O-]	-69.8
Nc1c(C(=O)Nc2cccc(F)c2)nnn1-c1cccc(C(F)(F)F)c1	-155
CC(=O)Nc1cccc(C(=O)/C=C/c2ccc(N(C)C)cc2)c1	-71
O=C(CSc1ccc(Cl)cc1)Nc1ccc(-c2nc3ccccc3[nH]2)cc1	-94
CC(=O)Oc1ccc(-c2nc(-c3cccnc3)no2)cc1	-93
O=C(Nc1cccnc1Cl)c1ccc(Cl)cc1	-148
COc1ccc(NC(=O)/C=C/C(=O)O)cc1Cl	-104.7
CC1=NN(c2cccc(C(=O)O)c2)C(=O)/C1=C\C=C/c1ccccc1	-64
COc1cc(/C=C2\SC(N)=NC2=O)cc(OC)c1	-64
Cc1ccccc1/C=N/Nc1nc2ccccc2[nH]1	-115
Cc1ccc(NC(=S)N2CCCCCC2)cc1	-94
Cc1ccc2nc(NC(=O)COC(=O)c3ccccn3)sc2c1	-109
COc1ccc(C(=O)Cc2nnc(C)s2)cc1	-98.6
CCCOc1ccc(-c2c(=O)n(O)c3ccccc3[n+]2[O-])cc1	-176
O=C(O)c1ccc2c3c(ncnc13)-c1ccccc1C2=O	.
O=C(CSc1n[nH]c(-c2ccccn2)n1)Nc1ccc(Cl)cc1	.
O=C(N/N=C/c1ccc(Cl)cc1Cl)c1cccc(F)c1	-212
SMILES	aSyn 5UTR act
O=C(Nc1ccc(NC(=O)c2cccs2)cc1)c1cccs1	-141
CN(C)/C=C1/C(=O)N(c2ccc([N+](=O)[O-])cc2)N=C1c1ccccc1	-115
O=C(Nc1nc(-c2cccs2)cs1)c1ccc(S(=O)(=O)N2CCCC2)cc1	-95.7
O=C(Nc1ccc2nc(-c3ccccc3)oc2c1)c1ccco1	-227
COc1ccc(C(=O)/C=C/c2cc(C(=O)O)cc3c2OCOC3)c(O)c1	-75
Cc1cc(CNC(=O)COc2ccccc2F)c2ccccc2n1	-95.6
COc1cc2nc(CN(C)Cc3ccc(OC)c(OC)c3OC)[nH]c(=O)c2cc1OC	-90.4
Cc1ccc(S(=O)(=O)NCc2ccccc2)cc1C(=O)NC1CCC(C)CC1 (configuration not stated)	-64
COc1ccc(-c2csc(Nc3ccc(S(N)(=O)=O)cc3)n2)cc1OC	.
CCCOc1ccc(/C=N/NC(=O)CSc2ccccn2)cc1OC	-77
COCCCN=C(c1ccco1)n1c(=S)nc(-c2ccco2)n(CCCOC)c1=S	-88
Cc1ccc(NC(=S)NC(=O)c2ccc(F)cc2)cc1S(=O)(=O)Nc1cccc(Cl)c1	.
C/C(=N\NC(=O)c1ccccc1)c1cccc(Br)c1	-109.7
